Source: PubChem (Broad Institute)
CASP6 VEID inh: caspase-6 (human) enzyme inhibition. P55212. purified caspase-6, Z-VEID-R110 cleavage fluorescence. inhibition, % at 12.5 µM. hit rate 0.53% among 350,000. AID 686996;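 active = mean inhibition across replicates at least about 35%, with every replicate also reaching that limit, limit read from the data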
Target sequence (P55212 24-179 limits assumed): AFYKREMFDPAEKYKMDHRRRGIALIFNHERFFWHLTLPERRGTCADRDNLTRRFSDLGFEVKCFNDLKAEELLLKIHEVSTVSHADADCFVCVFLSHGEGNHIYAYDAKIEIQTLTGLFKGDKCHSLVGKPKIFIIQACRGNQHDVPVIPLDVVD
Target sequence (P55212 194-293 limits assumed): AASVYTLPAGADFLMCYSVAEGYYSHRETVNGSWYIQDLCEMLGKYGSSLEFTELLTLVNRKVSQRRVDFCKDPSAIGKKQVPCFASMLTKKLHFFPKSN
SIRT5 block: inhibitors of human sirtuin-5 desuccinylase; Q9NXA8; Purified SirT5, succinyl-peptide AMC, trypsin-coupled fluorescence; inhibition, % at 15 µM; hit rate 1.1% among 330,000; in the data active = inhibition above about 15%
Target sequence (Q9NXA8 whole entry, looked up): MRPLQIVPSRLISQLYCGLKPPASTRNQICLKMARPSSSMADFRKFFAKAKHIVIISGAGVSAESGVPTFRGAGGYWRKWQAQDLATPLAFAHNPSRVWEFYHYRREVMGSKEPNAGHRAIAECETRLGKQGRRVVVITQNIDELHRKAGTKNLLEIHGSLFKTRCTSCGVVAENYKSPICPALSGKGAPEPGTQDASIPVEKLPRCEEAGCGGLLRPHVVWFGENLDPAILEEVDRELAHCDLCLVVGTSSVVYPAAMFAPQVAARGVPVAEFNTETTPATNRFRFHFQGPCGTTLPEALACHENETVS
FGF22 binding: FGF22 (human) thermal shift binding | Q9HCT0 | recombinant FGF22 thermal shift, SYPRO orange fluorescence; percent of sucrose octasulfate shift, DMSO zero | activity (Tm shift, normalised), % at 9.99 µM | hit rate 1.5% among 340,000 | AID 651658;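 active = mean Tm shift, scaled 0 neutral to 100 positive control, at about 1.3% or above, every replicate too, limit read from the data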
ERAP1 inh: inhibitors of human ERAP1 aminopeptidase; recombinant ERAP1, Leu-AMC fluorescence, 60 min; inhibition, % at 10.7 µM; hit rate 0.15% among 340,000;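 active = mean replicate inhibition of at least 30%, or all replicates individually reaching that 30% level; inactive = mean below 30% and not every replicate reaching it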
Of the large screens only hits and unclear results are named; the others gave an inactive call. Most compounds without a hit are left out; they make up all but 3.1% or so of the library.

CC(=O)N[C@H]1CC[C@@H](CC(=O)NCC2CCCCC2)O[C@@H]1CO	none
COc1ccc(S(=O)(=O)Nc2ccc3c(c2)C(=O)N([C@@H](C)CO)C[C@@H](C)[C@H](CN(C)S(=O)(=O)c2cccs2)OCCCC[C@@H](C)O3)cc1	SIRT5 block 16
COc1ccc(C(=O)Nc2cc(C)on2)cc1OC	none
O=C(c1ccccc1F)N1C[C@@H]2[C@H](c3ccccc31)[C@@H](CO)N2C(=O)c1ccc(F)cc1	none (no result: FGF22 binding)
CC1CCCC(NC(=O)COC(=O)Cc2cn3ccsc3n2)C1C (stereo not given)	SIRT5 block 15.3 (no result: FGF22 binding)
C[C@H]1CN([C@@H](C)CO)C(=O)c2cccc(NC(=O)c3nc4ccccc4s3)c2O[C@H]1CN(C)S(C)(=O)=O	none
CCN1[C@@H]2c3ccc(/C=C/c4ccccc4)c(=O)n3C[C@@H]2[C@@H](CO)[C@@H]1C(=O)N(C)C	none
Cc1cc(C(=O)Nc2cccc3c2O[C@@H](CN(C)Cc2ccc(C(F)(F)F)cc2)[C@@H](C)CN([C@H](C)CO)C3=O)n(C)n1	none
O=C(NCCCN=C1NS(=O)(=O)c2ccccc21)c1ccco1	none (no result: CASP6 VEID inh)
Oc1ccc(/C=N/NC(=S)Nc2cccnc2)c(O)c1O	CASP6 VEID inh 49.4
O=C(CCc1nnc(C2(c3ccc(Cl)cc3)CCC2)o1)N1CCCC1	none
CN1c2ccc(C3=CCCCC3)cc2[C@@H]2[C@@H](CCN2C(=O)C2CCC2)[C@H]1CO	none (no result: FGF22 binding)
O=C(Cn1nnc(-c2ccccc2)n1)N1CCN(c2ccc(F)cc2)CC1	FGF22 binding 43
O=C(C[C@H]1CC[C@@H]2[C@H](COC[C@H](O)CN2Cc2cc(F)ccc2F)O1)N1CCc2ccccc2C1	none
CN(C(=O)c1ccccc1C(=O)OCC(=O)NCc1ccccc1)C1CCCCC1	none (no result: CASP6 VEID inh)
O=C(O)COc1ccccc1/C=N/NC(=O)c1cc(-c2ccc(F)cc2)nc2ccccc12	FGF22 binding 1.5
COc1ccc(CC2(CO)CCN(Cc3cnc(-c4ccccc4C)nc3)CC2)cc1	FGF22 binding 44
OC[C@H]1N[C@@H](CNCC2CCC2)[C@@H]1c1ccc(C2=CCCCC2)cc1	none (no result: FGF22 binding)
C[C@@H]1CN([C@H](C)CO)C(=O)Cc2cc(NS(=O)(=O)c3ccc(F)cc3)ccc2O[C@H]1CN(C)Cc1ccc(C(F)(F)F)cc1	SIRT5 block 23
C[C@@H]1CCCCO[C@H](CN(C)S(C)(=O)=O)[C@H](C)CN([C@@H](C)CO)C(=O)c2cc(NS(=O)(=O)c3ccc(F)cc3)ccc2O1	none
COc1cc([N+](=O)[O-])c(OC)cc1Nc1ccccc1C(=O)O	none (no result: SIRT5 block)
O=C(C[C@@H]1CC[C@H](NC(=O)c2ccccn2)[C@@H](CO)O1)NCc1cccc(F)c1	none
COc1ccc(S(=O)(=O)N(C)C[C@@H]2Oc3c(NS(C)(=O)=O)cccc3C(=O)N([C@@H](C)CO)C[C@@H]2C)cc1	none
Cc1ccc(NC(=O)CCN2C(=O)c3cccc4cccc(c34)C2=O)cc1	none
CS(=O)(=O)c1ccc(Nc2nc(C(N)Cc3ccccc3)cs2)cc1 (stereo not given)	none (no result: SIRT5 block)
COc1ccc(/C=C/C(=O)OCCCN(C)C)cc1	none
C[C@@H]1CN([C@H](C)CO)S(=O)(=O)c2ccc(C#CC3CC3)cc2O[C@@H]1CN(C)Cc1ccccc1F	none
O=C(/C=C1\SC(=O)N(CC(=O)Nc2ccc(Cl)cc2)C1=O)Nc1ccc(F)cc1	CASP6 VEID inh 43
O=[N+]([O-])c1ccc(O)c2ncccc12	CASP6 VEID inh 63
COc1ccc(S(=O)(=O)N2CCC(NC(=O)C(Cc3cccc(OC)c3OC)NC(C)=O)CC2)cc1 (stereo not given)	SIRT5 block 18
COc1ccc(CC(=O)NNC(=O)CCc2ccccc2)cc1OC	FGF22 binding 43
CCOC(=O)c1cccc(NC(=O)Nc2ccc(OCC)cc2)c1	FGF22 binding 43
CC(=O)O/N=C/c1c(Cl)n(C)c2ccccc12	FGF22 binding 44
COc1ccc(C=C2C(=O)OC(C)(C)OC2=O)cc1OC	none
COc1ccccc1/C=C/C=O	none
COc1ccc(NC(=O)CC2C(=O)N(c3ccc(Cl)cc3)C(=S)N2CCc2ccccn2)cc1 (stereo not given)	none
COc1ccccc1NC(=O)c1ccc(C(=O)Nc2ccccc2OC)nc1	none (no result: SIRT5 block)
O=Cc1ccc(O)c(O)c1	none
c1cncc(CNc2ncnc3ccc(-c4cccnc4)cc23)c1	FGF22 binding 45
COc1ccc(S(=O)(=O)N(C)C[C@H]2Oc3ccc(NC(=O)NC4CCCCC4)cc3C(=O)N([C@@H](C)CO)C[C@@H]2C)cc1	SIRT5 block 19
CC(=O)NC1=NN(C(C)=O)C(C)(CC(=O)OC(C)(C)C)S1 (stereo not given)	FGF22 binding 43
CCCn1c(CN2CCN(C(=O)OCC)CC2)nc2cc(NC(C)=O)ccc21	SIRT5 block 17
C[C@H](CO)N1C[C@H](C)[C@@H](CN(C)C(=O)Nc2ccc3c(c2)OCO3)Oc2c(NC(=O)CCCCCC(=O)Nc3ccccc3N)cccc2C1=O	none (no result: SIRT5 block)
Cc1ccc2[nH]c(C(=O)N3CCN(C=O)CC3)cc2c1	SIRT5 block 16
C[C@@H]1CCC(=O)N(C[C@@H](C)CSc2ccc(Br)cc2)CC1	FGF22 binding 43
CN(C(=O)c1cccc(NC(=O)Cc2ccc(NC(=O)C3CCCN(C(=O)C4CC4)C3)cc2)c1)C1CCCC1 (stereo not given)	FGF22 binding 43.4 (no result: SIRT5 block)
CCOC(=O)CC(NC(=O)c1cccc2c1C(=O)N(Cc1cccnc1)C2)c1ccc(OCC)c(OC)c1 (stereo not given)	FGF22 binding 43.1
C#CCOCCOCCOCCNc1nc(N2CCN(C(=O)C([C@@H](C)O)n3cc([C@@H](N)CCCCN)nn3)CC2)nc(N2CCN(C(=O)[C@H](CCCCN)n3cc([C@@H](N)[C@H](C)CC)nn3)CC2)n1 (stereo not given in full)	none
COc1ccc(C2=NN(C(=O)CCC(=O)O)C(c3ccc(OC)cc3)C2)cc1 (stereo not given)	SIRT5 block 21.4
